# Measured values published in the supplement of paper PMC13380429.
# Tested on: Vero E6 infected with SARS-CoV-2
# Test: morphology score (similarity to uninfected cells); higher = more like uninfected cells
# Details: 24 h
row,Structure (SMILES),morphology score
1,CCN(CCO)CCCC(C)Nc1ccnc2cc(Cl)ccc12 (stereo unspecified) [hydroxychloroquine] (10 µM),0.362
2,C[C@@H](O)[C@H]1C(=O)N2C(C(=O)O)=C(S[C@@H]3CN[C@H](CNS(N)(=O)=O)C3)[C@H](C)[C@H]12 [doripenem] (10 µM),0.131
3,CCCNC(=O)Nc1ccc(Oc2ncnc3cc(OC)c(OC)cc23)cc1Cl (10 µM),-0.0266
4,Nc1cccc2c(=O)[nH][nH]c(=O)c12 [monosodium-alpha-luminol] (10 µM),0.000532
5,CCCSc1nc(N[C@@H]2C[C@H]2c2ccc(F)c(F)c2)c2nnn([C@@H]3C[C@H](OCCO)[C@@H](O)[C@H]3O)c2n1 [ticagrelor] (10 µM),-0.0229
6,O=C(O)CC/C=C\C[C@@H]1CO[C@H](c2ccccc2Cl)O[C@@H]1c1ccccc1O (racemic) (10 µM),-0.000999
7,OC[C@H]1O[C@@H](OCCc2ccc(O)cc2)[C@H](O)[C@@H](O)[C@@H]1O [salidroside] (10 µM),0.0363
8,CCOP(=S)(OCC)Oc1cc(C)nc(C(C)C)n1 [dimpylate] (10 µM),-0.0379
9,Clc1ccc2c(NCCNc3ccnc4cc(Cl)ccc34)ccnc2c1 (10 µM),0.0758
10,Nc1ccc([As](=O)(O)O)cc1 [arsanilic-acid] (10 µM),-0.00345
11,CC1(C)C(=O)N(CCN2CCC(C(=O)c3ccc(F)cc3)CC2)c2ccccc21 (10 µM),-0.158
12,O=[N+]([O-])c1cc(Cl)ccc1S(=O)(=O)N1CCN(Cc2ccccc2)CC1 (10 µM),-0.0654
13,CN1CCN(c2ccc3ccccc3n2)CC1 [N-methylquipazine] (10 µM),0.139
14,C[C@@H]1C[C@H]2[C@@H]3C[C@H](F)C4=CC(=O)C=C[C@]4(C)[C@@]3(F)[C@@H](O)C[C@]2(C)[C@@]1(O)C(=O)CO [flumethasone] (10 µM),-0.0494
15,C[C@]12CCC(=O)C[C@@H]1CC[C@@H]1[C@@H]2CC[C@]2(C)[C@@H](O)CC[C@@H]12 [Dihydrotestosterone] (10 µM),-0.034
16,CCc1cccc(CC)c1NC(=O)N1Cc2[nH]nc(NC(=O)c3ccc(N4CCN(C)CC4)cc3)c2C1 (10 µM),0.108
17,CC(=O)[C@H]1CC[C@H]2[C@@H]3C[C@H](C)C4=CC(=O)CC[C@]4(C)[C@H]3[C@@H](O)C[C@]12C [medrysone] (10 µM),0.0629
18,CCOP(=S)(OCC)Oc1ccc2c(C)c(Cl)c(=O)oc2c1 [coumophos] (10 µM),-0.0715
19,O=C(Nc1cc(C(F)(F)F)cc(C(F)(F)F)c1)Nc1c(Br)cc(Br)cc1-c1nnn[nH]1 (10 µM),0.192
20,CNC(=O)c1c(I)c(C(=O)NCC(=O)Nc2c(I)c(C(=O)O)c(I)c(C(=O)NCCO)c2I)c(I)c(N(C)C(C)=O)c1I [ioxaglic-acid] (10 µM),0.0564
21,"CCCn1c(=O)c2nc(-c3ccccc3)[nH]c2n(CCC)c1=O [1,3-dipropyl-8-phenylxanthine] (10 µM)",0.102
22,O=C(O)[C@H](Cc1c[nH]c2ccccc12)N1C(=O)c2ccccc2C1=O (10 µM),-0.0791
23,Cc1ccc([N+](=O)[O-])cc1S(=O)(=O)N(C)C (10 µM),0.0445
24,CCC[C@H](NC(=O)[C@@H]1[C@H]2CCC[C@H]2CN1C(=O)[C@@H](NC(=O)[C@@H](NC(=O)c1cnccn1)C1CCCCC1)C(C)(C)C)C(=O)C(=O)NC1CC1 [telaprevir] (10 µM),0.229
25,C[C@H](Cc1ccc(OCC(=O)O)cc1)NC[C@H](O)c1cccc(Cl)c1 (10 µM),-0.0663
26,CCCCC(=O)O[C@]1(C(=O)CO)CC[C@H]2[C@@H]3CCC4=CC(=O)CC[C@]4(C)[C@H]3[C@@H](O)C[C@@]21C [hydrocortisone-valerate] (10 µM),0.0807

# Tested on: Vero E6 infected with SARS-CoV-2
# Test: SARS-CoV-2 infection rate relative to infected DMSO; higher = more infection, active = 60 or less
# Details: 24 h
row,Structure (SMILES),SARS-CoV-2 infection rate
1,CN1CCC(c2c[nH]c3ccc(O)cc23)CC1 (10 µM),101% (inactive)
2,Clc1cccc2c1CN(C1=NCCN1)C2 (10 µM),93.5% (inactive)
3,CN(C)c1ccc2nc3ccc(=[N+](C)C)cc-3sc2c1 [methylene-blue] (0.833333 µM),104% (inactive)
4,COc1c(C)c2c(c(O)c1C/C=C(\C)CCC(=O)OCCN1CCOCC1)C(=O)OC2 [mycophenolate-mofetil] (10 µM),108% (inactive)
5,COC(=O)[C@H](CC(C)C)NC(=O)c1ccc(NC[C@@H](N)CS)cc1-c1cccc2ccccc12 (10 µM),115% (inactive)
6,CN(C)CCCC(=O)Nc1ccc(C(=O)Nc2cccc(Nc3ncc(Cl)c(-c4c[nH]c5ccccc45)n3)c2)cc1 (10 µM),101% (inactive)
7,COc1ccc(-c2ccc3ncc4c(c3c2)n(-c2ccc(N3CCNCC3)c(C(F)(F)F)c2)c(=O)n4C)cn1 (0.833333 µM),104% (inactive)
8,CC(C)C(N)=O [isobutyramide] (10 µM),111% (inactive)
9,CC(C)(C)c1ccc(C(O)CCCN2CCC(C(O)(c3ccccc3)c3ccccc3)CC2)cc1 (stereo unspecified) [terfenadine] (10 µM),96% (inactive)
10,NCCCCN=C(N)N [agmatine] (10 µM),106% (inactive)
11,Oc1cc(O)c(Cl)cn1 [gimeracil] (10 µM),107% (inactive)
12,CC(C)(C(=O)O)c1ccc(C(=O)CCCN2CCC(OC(c3ccccc3)c3ccccc3)CC2)cc1 [carebastine] (10 µM),103% (inactive)
13,N#Cc1ccccc1OCC(O)CNCCNC(=O)Nc1ccccc1 (stereo unspecified) (10 µM),109% (inactive)
14,CC(C)Oc1ccc2c(=O)c3cc(C(=O)O)ccc3oc2c1 (10 µM),100% (inactive)
15,CCN(CCO)CCCC(C)Nc1ccnc2cc(Cl)ccc12 (stereo unspecified) [hydroxychloroquine] (10 µM),88% (inactive)
16,C[C@@H](O)[C@H]1C(=O)N2C(C(=O)O)=C(S[C@@H]3CN[C@H](CNS(N)(=O)=O)C3)[C@H](C)[C@H]12 [doripenem] (10 µM),100% (inactive)
17,CCCNC(=O)Nc1ccc(Oc2ncnc3cc(OC)c(OC)cc23)cc1Cl (10 µM),108% (inactive)
18,Nc1cccc2c(=O)[nH][nH]c(=O)c12 [monosodium-alpha-luminol] (10 µM),104% (inactive)
19,CCCSc1nc(N[C@@H]2C[C@H]2c2ccc(F)c(F)c2)c2nnn([C@@H]3C[C@H](OCCO)[C@@H](O)[C@H]3O)c2n1 [ticagrelor] (10 µM),104% (inactive)
20,O=C(O)CC/C=C\C[C@@H]1CO[C@H](c2ccccc2Cl)O[C@@H]1c1ccccc1O (racemic) (10 µM),106% (inactive)

row,Structure (SMILES),SARS-CoV-2 infection rate
1,OC[C@H]1O[C@@H](OCCc2ccc(O)cc2)[C@H](O)[C@@H](O)[C@@H]1O [salidroside] (10 µM),116% (inactive)
2,CCOP(=S)(OCC)Oc1cc(C)nc(C(C)C)n1 [dimpylate] (10 µM),116% (inactive)
3,Clc1ccc2c(NCCNc3ccnc4cc(Cl)ccc34)ccnc2c1 (10 µM),108% (inactive)
4,Nc1ccc([As](=O)(O)O)cc1 [arsanilic-acid] (10 µM),103% (inactive)
5,CC1(C)C(=O)N(CCN2CCC(C(=O)c3ccc(F)cc3)CC2)c2ccccc21 (10 µM),110% (inactive)
6,O=[N+]([O-])c1cc(Cl)ccc1S(=O)(=O)N1CCN(Cc2ccccc2)CC1 (10 µM),112% (inactive)
7,CN1CCN(c2ccc3ccccc3n2)CC1 [N-methylquipazine] (10 µM),100% (inactive)
8,C[C@@H]1C[C@H]2[C@@H]3C[C@H](F)C4=CC(=O)C=C[C@]4(C)[C@@]3(F)[C@@H](O)C[C@]2(C)[C@@]1(O)C(=O)CO [flumethasone] (10 µM),110% (inactive)
9,C[C@]12CCC(=O)C[C@@H]1CC[C@@H]1[C@@H]2CC[C@]2(C)[C@@H](O)CC[C@@H]12 [Dihydrotestosterone] (10 µM),110% (inactive)
10,CCc1cccc(CC)c1NC(=O)N1Cc2[nH]nc(NC(=O)c3ccc(N4CCN(C)CC4)cc3)c2C1 (10 µM),113% (inactive)
11,CC(=O)[C@H]1CC[C@H]2[C@@H]3C[C@H](C)C4=CC(=O)CC[C@]4(C)[C@H]3[C@@H](O)C[C@]12C [medrysone] (10 µM),106% (inactive)
12,CCOP(=S)(OCC)Oc1ccc2c(C)c(Cl)c(=O)oc2c1 [coumophos] (10 µM),110% (inactive)
13,O=C(Nc1cc(C(F)(F)F)cc(C(F)(F)F)c1)Nc1c(Br)cc(Br)cc1-c1nnn[nH]1 (10 µM),104% (inactive)
14,CNC(=O)c1c(I)c(C(=O)NCC(=O)Nc2c(I)c(C(=O)O)c(I)c(C(=O)NCCO)c2I)c(I)c(N(C)C(C)=O)c1I [ioxaglic-acid] (10 µM),104% (inactive)
15,"CCCn1c(=O)c2nc(-c3ccccc3)[nH]c2n(CCC)c1=O [1,3-dipropyl-8-phenylxanthine] (10 µM)",104% (inactive)
16,O=C(O)[C@H](Cc1c[nH]c2ccccc12)N1C(=O)c2ccccc2C1=O (10 µM),115% (inactive)
17,Cc1ccc([N+](=O)[O-])cc1S(=O)(=O)N(C)C (10 µM),97% (inactive)
18,CCC[C@H](NC(=O)[C@@H]1[C@H]2CCC[C@H]2CN1C(=O)[C@@H](NC(=O)[C@@H](NC(=O)c1cnccn1)C1CCCCC1)C(C)(C)C)C(=O)C(=O)NC1CC1 [telaprevir] (10 µM),106% (inactive)
19,C[C@H](Cc1ccc(OCC(=O)O)cc1)NC[C@H](O)c1cccc(Cl)c1 (10 µM),107% (inactive)
20,CCCCC(=O)O[C@]1(C(=O)CO)CC[C@H]2[C@@H]3CCC4=CC(=O)CC[C@]4(C)[C@H]3[C@@H](O)C[C@@]21C [hydrocortisone-valerate] (10 µM),107% (inactive)
